Compound activity: PubChem, several laboratories
NR3A LBD binder – binders of NR3A ligand-binding domain, primary screen, biophysical, differential scanning fluorimetry, uHTS; NR3A LBD differential scanning fluorimetry, Tm shift; 0% = protein alone, 100% = glycine-bound protein; Glutamate receptor ionotropic, NMDA 3A (GRIN3A) ligand-binding domain; Tm shift relative to glycine control, % at 25 µM; 340,000 compounds, 2.5% hits;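 active = melting temperature shift of at least 10% of the positive control shift, at one fixed dose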
CRFBP-R2 block – antagonists of CRF-BP/CRF-R2 complex, primary screen, cell-based, HEK293, calcium dye fluorescence, uHTS. CRF-induced calcium fluorescence. inhibition, % at 11.8 µM. 350,000 compounds, 0.59% hits. AID 588475, 2011;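 active = inhibition of the ligand-induced calcium signal above about 50% at the single tested concentration, limit read from the data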
MPTP block – mitochondrial permeability transition pore inhibitors, primary screen, biochemical, isolated mouse mitochondria, absorbance | 360,000 compounds, 1.4% hits | Ca2+ swelling absorbance, 30 min | inhibition, % at 10 µM;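 active = inhibition of 50% or more, scaled per plate between neutral and stimulator controls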;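 note: 0% = DMSO wells given calcium and 100% = 1 mM EGTA wells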
CRFR2-BP ag – agonists of CRF-BP/CRF-R2 complex, primary screen, cell-based, HEK293, calcium dye fluorescence, uHTS; CRF-binding protein / CRF receptor 2 complex (human); calcium dye fluorescence (FLIPR); percent of saturating CRF peptide response; activation, % at 13.2 µM; 350,000 compounds, 0.46% hits; AID 588473, 2011;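 active = activation of at least 50%, plus an integration ratio under a set limit after plate pattern correction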;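 note: plate controls were neutral control wells without compound for no effect and CRF at EC100 for full effect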
TMEM16A inh – TMEM16A chloride channel inhibitors, primary screen, cell-based, HTS; Anoctamin-1 (Mus musculus), Q8BHY3; HEK293 TMEM16A/YFP iodide influx fluorescence, ionomycin; normalized B-score (activity score, 25-100; higher = stronger inhibition) at 10 µM; 310,000 compounds, 1.2% hits; AID 588511, 2011;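 active = ratio plate-corrected score three or more library SD toward inhibition, starting fluorescence score within five deviations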;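 note: score derived from kinetic fluorescence span divided by baseline fluorescence per well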
TMEM16A act – TMEM16A chloride channel activators or potentiators, primary screen, cell-based, HTS | HEK293 TMEM16A/YFP-H148Q/I152L, iodide quench fluorescence; active compounds read low | B-score at 10 µM | 340,000 compounds, 0.3% hits | AID 623877, 2012;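 active = fluorescence-ratio B-score plate-corrected deviation score at least 3 library SD below zero, with starting fluorescence score within 5 deviations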;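 note: channel opened by trigger with iodide after compound preincubation; score built on the fluorescence ratio of max minus min over baseline; more negative score means more quench and so TMEM16A activation or potentiation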
Numbers without * were called inactive; i = inactive; . = not tested or not shown. Most compounds without a hit are left out; they make up all but 5.1% or so of the library.

SMILES	NR3A LBD binder	CRFBP-R2 block	MPTP block	CRFR2-BP ag	TMEM16A inh	TMEM16A act
Cc1cccc(NC(=O)NNC(=O)c2cc(-c3ccccc3Cl)nc3ccccc23)c1	8.4	-3.6	-3.2	0.7	i	i
O=C(CSc1ccc(Cl)cc1)Nc1cccc(-c2nc3ccccc3[nH]2)c1	31.6*	-9.9	-2.9	0.7	i	i
CC(=O)NC(NC(=S)Nc1ccccc1Br)C(Cl)(Cl)Cl (stereo unspecified)	0.7	-14.8	4.5	-0.5	i	i
O=C(CSc1ccccc1)Nc1ccc2sccc2c1	16.6*	4.5	-0.2	-1.5	i	i
Cc1ccc(C(=O)N(Cc2sccc2C)C2CCS(=O)(=O)C2)cc1 (stereo unspecified)	-2.7	50.4*	0.2	-14.2	i	i
O=C1OCCN1C(=O)[C@H]1[C@H](c2ccc([N+](=O)[O-])cc2)C(c2cccc(Cl)c2)=NN1c1ccccc1	13.4*	4.2	1.4	-0.6	i	i
CC(C)Sc1nc(-c2cccs2)nc2cc(Cl)ccc12	.	.	5.4	.	.	.
COc1ccc(CCN(C(=O)c2snc(C(N)=O)c2N)C(C)C(=O)NC2CCCCC2)cc1OC (stereo unspecified)	-1.3	1.6	-0.1	-3.9	i	i
COc1ccc([N+](=O)[O-])cc1Nc1ncnc2ccccc12	3.9	26.4	0.7	-1.7	i	i
COC(=O)C1=C(NC(=O)COc2ccc3ccccc3c2)CCS1	-1.7	-3.3	0.3	-1.7	i	i
COc1ccc(CN2CCN(Cc3ccc4ccccc4c3)CC2)cc1OC	0.5	-9.1	-0.2	-1.0	i	i
Cc1nc(C)c(CCNC(=O)c2ccc(C(F)(F)F)cc2)s1	16.3*	13.2	1.8	-0.7	i	i
COc1cccc(C2C=C(c3ccc(OC)cc3OC)Nc3nnnn32)c1 (stereo unspecified)	-1.4	-5.6	0.6	81.4*	i	i
Oc1ccccc1C=NN=Cc1ccccc1Cl	12.6*	-25.1	0.0	5.1	.	i
Cc1cc(N(C)/N=C/c2ccccc2)nc(-c2ccccc2O)n1	-1.3	-3.2	1.5	-1.5	i	i
COc1ccc(-c2oc(=O)c3cc(OC)c(OC)cc3c2C#CCCCO)cc1	0.0	12.3	-0.4	-2.6	.	i
CCN(CC)C(=O)[C@H]1CC(CC(=O)NC/C=C(\C)CCC=C(C)C)C(=O)N2CCc3c([nH]c4ccc(OC)cc34)[C@]12C (stereo partly specified)	-1.2	78.1*	-0.8	-6.8	.	.
CC(=O)Nc1ccc(N=Cc2c(O)ccc3ccccc23)cc1	39.4*	-35.4	2.8	17.5	i	i
Nc1ccc2nc3c(=O)n(CCc4ccccc4)c(=O)[nH]c3nc2c1	-2.3	-143.4	2.5	195.5*	i	-6.58*
COc1ccc(OC)c(S(=O)(=O)Nc2c(C)n(C)n(-c3ccccc3)c2=O)c1	-1.2	-13.8	-0.2	1.6	i	i
CN(C)c1ccc(CNC(=O)CCS(=O)(=O)c2ccc3c(c2)n(C)c(=O)c(=O)n3C)cc1	-3.8	8.1	0.0	-2.2	i	i
Cc1cccc(OCC(=O)N(Cc2nnc(-c3ccccc3Cl)o2)C2CC2)c1	0.3	-1.5	-0.5	-0.5	.	-28.7*
CCN(CC)C(=O)CSc1nc2ccc(NC(=O)CSc3nnc(COc4ccccc4C)n3C)cc2s1	-7.8	-49.9	-2.4	-0.4	i	i
COc1ccc(NC(=O)c2ccc3c(c2)OCO3)cc1	0.3	2.5	-1.9	-0.1	i	i
CCCCOc1ccc(OC(=O)Nc2cc(Cl)ccc2OC)cc1	-410.9	80.8*	0.4	-5.9	i	i
CC(=NNc1ccc2ccccc2n1)c1ccccc1O	24.4*	-8.6	1.8	0.1	.	i
COC(=O)C1=NN(C(=O)c2ccccc2)C(O)(c2ccc([N+](=O)[O-])cc2)C1 (stereo unspecified)	-8.9	18.9	3.0	46.6	i	i
Cc1ccc(S(=O)(=O)Oc2ccc(/C=C(/NC(=O)c3ccccc3)C(=O)O)cc2)cc1	11.4*	-3.5	3.2	-0.6	i	i
